Shown are actives, neighbours in structure and some others; about 2.9% of the full set was active somewhere.
EP2 mod: modulators of human EP2 prostaglandin E2 receptor. 0.83% of 260,000 active. induction, % at 25 µM. AID 940. EP2-expressing cells, cAMP HTRF FRET, PGE2 co-stimulation. P43116;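 active = compounds whose cAMP rise, as percent of the full-agonist control response, exceeds 60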;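 also: rat C6 glioma line stably carrying human EP2 under a CMV promoter; the protocol text gives 20 µM as final concentration; 100% = response of wells given 1 µM PGE2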
RAM inhibit: blocks the yeast RAM network | inhibition, % at 50 µM | S. cerevisiae dse1pr::URA3 reporter, 5-FOA growth OD615, 2 d; analog-sensitive cbk1-as2 kinase mutant strain | 1.8% of 190,000 active | AID 868;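 active = inhibition above a set limit, 3 SD over mean compound inhibition, cut at about 8.4% in these data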;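 also: 0% = DMSO-only wells with no growth and 100% = 10 µM 1-NA-PP1 full growth; inhibition rescues growth on 5-FOA so higher OD means more RAM inhibition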
Rev-erbA mod: modulators of human Rev-erb alpha DNA binding; P20393; Rev-erbα–FITC-DNA binding, fluorescence polarization, 90 min; activity, % at 10 µM; 0.79% of 370,000 active;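 active = activity above about 14%, limit read from the data; passing the limit was not always enough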;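 also: 0% = DMSO wells with 35 nM protein and 100% = DMSO wells with 750 nM protein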
Target sequence (P20393 whole entry, looked up): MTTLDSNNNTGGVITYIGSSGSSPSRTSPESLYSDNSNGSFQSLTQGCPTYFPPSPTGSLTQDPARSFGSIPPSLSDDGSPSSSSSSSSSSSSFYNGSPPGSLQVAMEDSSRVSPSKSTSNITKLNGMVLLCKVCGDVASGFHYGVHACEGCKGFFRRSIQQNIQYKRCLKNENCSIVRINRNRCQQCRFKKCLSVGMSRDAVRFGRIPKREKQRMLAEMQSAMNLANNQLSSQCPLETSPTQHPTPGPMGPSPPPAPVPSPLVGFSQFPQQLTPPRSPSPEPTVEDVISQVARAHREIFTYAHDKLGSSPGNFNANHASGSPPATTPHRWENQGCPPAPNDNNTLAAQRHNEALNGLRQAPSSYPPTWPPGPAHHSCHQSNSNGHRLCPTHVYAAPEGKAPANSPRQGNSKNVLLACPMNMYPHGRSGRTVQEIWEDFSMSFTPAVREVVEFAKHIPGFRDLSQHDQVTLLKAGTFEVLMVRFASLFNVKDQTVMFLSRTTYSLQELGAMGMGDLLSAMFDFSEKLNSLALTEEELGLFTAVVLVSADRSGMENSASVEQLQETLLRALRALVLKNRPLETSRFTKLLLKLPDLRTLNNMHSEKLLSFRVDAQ
EP2 antag: EP2 receptor (human) inhibition. P43116. C6 glioma cells expressing human EP2, cAMP TR-FRET; cells stimulated with saturating PGE2. inhibition, % at 25 µM. 0.52% of 260,000 active. AID 1422;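 active = percent inhibition above 40 after rounding to a whole number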;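 also: rat C6 glioma host cells with rolipram phosphodiesterase inhibitor present; the protocol text gives 20 µM as final concentration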
PG9 binder: PG9 antibody binding by small molecule | AID 624416 | 0.43% of 360,000 active | TR-FRET gp120-PG9 antibody binding | inhibition, % at 6.7 µM; in the data active = inhibition above about 8.5%
SKN-1 inh: C. elegans SKN-1 inhibition; C. elegans VP596 Pgst-4::GFP/RFP ratio, acrylamide-induced, 24 h; inhibition, % at 21.8 µM; 0.49% of 360,000 active; AID 624304;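 active = interference check ratio from 0.5 to 1.5 plus GFP to RFP signal ratio inhibition reaching or exceeding a fixed threshold, cut at about 30% in these data, passing the limit was not always enough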
An asterisk follows results filed as active; nt = not tested or not shown.

SMILES	EP2 mod	RAM inhibit	Rev-erbA mod	EP2 antag	PG9 binder	SKN-1 inh
COc1cc(C)cc2c(-c3c(O)cc(O)c4c3C[C@H](C)N[C@@H]4C)cc(-c3cc(-c4c(O)cc(O)c5c4C[C@H](C)N[C@@H]5C)c4cc(C)cc(OC)c4c3O)c(O)c12	-12	nt	nt	41*	nt	nt
CN(C)c1ncc(S(=O)(=O)c2ccccc2)c(-c2ccc(Cl)cc2Cl)n1	65*	4	3	nt	2	6
CCn1nc(CCC(=O)O)c2ccccc2c1=O	22	3	6	6	-1	41*
Cc1cc2n(n1)C(c1sccc1C)Nc1ccccc1-2 (configuration not stated)	32	4	4	6	3	-9
CC(=O)c1ccc(NC(=O)CCCN2C(=O)/C(=C/C(C)=C/c3ccccc3)SC2=S)cc1	-13	10*	5	0	-1	3
CCN1CCN(c2nc3sc4c(c3c3ncnn23)CC(C)CC4)CC1 (configuration not stated)	-23	4	1	12	-1	65*
N/C(=N\NC(=O)c1sccc1OCc1ccc(Cl)cc1Cl)c1ccccn1	35	8.7*	-4	2	-4	9
O=C(O)c1oc2ccccc2c1CSc1ccc(Cl)cc1	nt	nt	1	nt	0	4
Cc1cc2cc3c(cc2nc1SCC(=O)NC1CCCCC1)OCO3	29	nt	nt	10	nt	nt
COC(=O)c1cc2sccc2n1CC(=O)N1CCCc2ccccc21	30	0	-1	5	1	12
Cc1cccc2cc(C(c3nnnn3C3CCCCC3)N3CCc4ccccc43)c(=O)[nH]c12 (configuration not stated)	108*	nt	nt	4	nt	nt
Cc1cccc(N2C(=O)c3cccc4cccc(c34)C2=O)c1	nt	nt	-2	nt	2	10
C[C@H](CCC(=O)NN)[C@@H]1CC[C@@H]2[C@H]3CC[C@H]4C[C@@H](O)CC[C@]4(C)[C@@H]3CC[C@]21C	21	nt	nt	49*	nt	nt
COc1cccc(N=NC2C(=O)N(C(N)=S)N=C2C)c1 (configuration not stated)	nt	nt	5	nt	-6	-4
COc1ccc(-n2c(SCC(=O)Nc3cccc(F)c3)nnc2-c2cccnc2)cc1	-19	nt	nt	7	nt	nt
Cc1ccc(C(=O)NC(=S)Nc2ccc(Oc3ccc(Cl)cc3)cc2)cc1	0	6	2	5	0	-11
Cc1ccc(C(CCN(Cc2ccccc2)C(=O)c2ccco2)c2ccco2)cc1 (configuration not stated)	48	11*	7	3	1	3
CCN(CC)CCN1C(=O)C(=O)/C(=C(\O)c2cccc(OC)c2)C1c1ccc(C)o1 (configuration not stated)	2	nt	nt	9	nt	nt
O=C(CSc1cn(Cc2cccc(F)c2)c2ccccc12)NCc1ccc(F)cc1	33	9.9*	2	9	-1	-1
CCc1c(C)sc2nc(C(C)C)n3c(=O)n(Cc4ccncc4)nc3c12	61*	nt	nt	nt	nt	nt
Cc1cc(C(=O)Nc2cc(C)n(Cc3ccc(Cl)cc3)n2)no1	12	1	-1	6	1	-12
CCc1nc2ccccc2c(C(=O)OCC(=O)N(CCOC)c2c(N)n(Cc3ccccc3)c(=O)[nH]c2=O)c1C	nt	nt	-1	nt	-3	41*
N/C(=N\OC(=O)Cc1cccs1)c1ccc(Cl)cc1	-4	nt	-7	9	-3	57*
Cc1ccc2c(c1)cc(CN(Cc1cccnc1)C(=O)Nc1ccccc1)c1nnnn12	14	nt	nt	4	nt	nt
CSC1=N/C(=C\c2ccc(F)cc2)C(=O)S1	-2	2	nt	11	1	-5
SMILES	EP2 mod	RAM inhibit	Rev-erbA mod	EP2 antag	PG9 binder	SKN-1 inh
CC(C)(C)NC(=O)CSCc1c(Cl)cccc1Cl	19	1	-3	11	-2	6
COC(=O)c1[nH]c2ccccc2c1NC(=O)C(C)N1CCOCC1 (configuration not stated)	-14	nt	3	10	0	38*
COc1ccc(-c2cc(=O)oc3cc(OC(=O)C4CCCCC4)ccc23)cc1	28	11*	0	10	0	11
COC(=O)CSc1nc(-c2ccccc2)cc(-c2ccco2)c1C#N	32	9.7*	5	14	-1	-14
CCOC(=O)c1sc(=NC(=O)c2cccc(C)c2)n(C)c1C	9	2	-1	4	1	6
Cc1cccc(NC(=O)c2sc(NC(=O)Cc3cccs3)c(C#N)c2C)c1C	-45	nt	nt	7	nt	nt
O=C(c1nc2ccccc2s1)C1CCN(C(=O)Cc2c(F)cccc2Cl)CC1	-18	nt	nt	nt	nt	nt

Assay outcomes as filed in PubChem BioAssay.
